Results filed as inconclusive are left out. Calls of active or inactive are those of the source. The call rests on the fitted dose curve; in most records, active means well fitted inhibition curve with a large enough effect; inconclusive means small, poorly fitted or top-dose-only effect; inactive means flat fitted curve, though single readings scatter.
Molecular target: Ferritin light chain (Equus caballus) (UniProt P02791)
Assay: Confirmation Assay for Identification of Novel General Anesthetics; further: nearly all actives have a fitted effect of over 40% in size
Conditions: apoferritin 1-aminoanthracene fluorescence displacement
Outline: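 Horse apoferritin (10 uM) pre-loaded with 1-AMA (50% saturated, PBS) exposed to compounds 10 min at room temperature; loss of 1-AMA fluorescence (380/535 nm) scaled between free and bound ligand, curves fitted with Hill equation.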
Potency means the concentration at half of the fitted maximal effect.

Ferritin light chain (Equus caballus), sequence (P02791 2-175 limits assumed): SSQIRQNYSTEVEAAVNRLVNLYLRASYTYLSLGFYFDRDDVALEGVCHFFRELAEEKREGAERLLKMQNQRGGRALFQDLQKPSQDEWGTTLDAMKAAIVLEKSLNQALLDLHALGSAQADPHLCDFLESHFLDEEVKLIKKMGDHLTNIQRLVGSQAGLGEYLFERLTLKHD

`Cc1ccc(NC(=O)C2COc3ccccc3O2)cc1C` (stereo not drawn) was tested, and the Potency was 17.8 µM (active).
With `COC1CCCCC1Nc1cc(C)cc(C)c1` (stereo not drawn) the Potency was 31.6 µM (active).
`CCC(CC)C(=O)OCC(=O)NC12CC3CC(CC(C3)C1)C2` was tested, and the Potency was 10 µM (active).
For `Cc1cc(C)n2nc(CC(=O)NC3CCCCCCC3)nc2n1`, the Potency was 10 µM (active).
In the case of `CCN1C(=O)N(c2cccc3ccccc23)C(C)=CC1(C)C`, the Potency was 14.1 µM (active).
For `CCCNC(=O)c1csc2c1CCCCC2`, the Potency was 28.2 µM (active).
In the case of `O=C(CSCc1ccccc1)Nc1cc([N+](=O)[O-])ccc1F`, the Potency was 31.6 µM (active).
In the case of `O=C(CSc1ccc(F)cc1)NC12CC3CC(CC(C3)C1)C2`, the Potency was 15.8 µM (active).
For `Cc1ccc(C2=NN(CC(=O)NC(C)c3ccccc3)C(=O)CC2)cc1` (stereo not drawn), the Potency was 31.6 µM (active).
With `Cc1cc(NS(=O)(=O)c2ccccc2)cc(Cl)c1O` the Potency was 11.2 µM (active).
With `COc1ccc(Cc2nnc(NC(=O)c3ccccc3F)s2)cc1` the Potency was 25.1 µM (active).
With `Cc1ccc(NCc2ccccc2O)cc1` the Potency was 14.1 µM (active).
In the case of `COc1cc(CNCCO)ccc1OCCc1ccccc1`, the Potency was 15.8 µM (active).
For `c1cnc(NC2C3CC4CC(C3)CC2C4)nc1` (stereo not drawn), the Potency was 6.31 µM (active).
For `Cc1cc(NS(=O)(=O)N(C)C)ccc1C(C)C`, the Potency was 20 µM (active).
For `Cn1cc([N+](=O)[O-])c(C(=O)Nc2ccc(C3CCCCC3)cc2)n1`, the Potency was 14.1 µM (active).
In the case of `O=S(=O)(NCCC1=CCCCC1)c1ccc(F)cc1`, the Potency was 8.91 µM (active).
For `CC1CCCCC1NC(=O)Cn1nc(-c2ccccc2)ccc1=O` (stereo not drawn), the Potency was 7.08 µM (active).
`Cc1ccccc1NCc1ccccc1O` was tested, and the Potency was 15.8 µM (active).
`O=C(COc1ccccc1Cl)N1CCCCCCC1` was tested, and the Potency was 15.8 µM (active).
For `CCCCOC(=O)Nc1ccc(C)c(Cl)c1`, the Potency was 17.8 µM (active).
`C=Cc1ccc(Cn2nc(-c3ccc(C)cc3)ccc2=O)cc1` was tested, and the Potency was 17.8 µM (active).
For `O=C(NC1CCCCCC1)c1nnc(Cc2ccc(Cl)cc2)o1`, the Potency was 15.8 µM (active).
`CN(C)CC(=O)Nc1ccc(Oc2ccc(Cl)cc2)cc1` was tested, and the Potency was 28.2 µM (active).
With `Cc1ccc(Cn2cccc(NC(=O)NCc3ccccc3)c2=O)cc1` the Potency was 7.08 µM (active).
`CC(=O)Nc1ccc(C(=O)OCC(=O)NC2CCCCCCC2)cc1` was tested, and the Potency was 15.8 µM (active).
For `COc1ccc(CNC(=O)COC(=O)CCC2CCCCC2)cc1`, the Potency was 15.8 µM (active).
In the case of `O=C(CSC(=S)N1CCCCC1)c1ccccc1`, the Potency was 15.8 µM (active).
`COc1ccccc1-c1cn(C(C)(C)C)nc1C` was tested, and the Potency was 14.1 µM (active).
`O=C(CCNc1cccc(Cl)c1)c1ccco1` was tested, and the Potency was 31.6 µM (active).
`Cc1cc(C(F)(F)F)n(-c2ccc(N)cc2)n1` was tested, and the Potency was 17.8 µM (active).
With `N/C(=N\OC(=O)Cc1ccc(-c2ccccc2)cc1)c1ccncc1` the Potency was 31.6 µM (active).
For `CC(=O)Nc1ncc(Cc2cc(Cl)ccc2Cl)s1`, the Potency was 15.8 µM (active).
In the case of `Cc1ccc(CNc2ccc(CNc3ncn[nH]3)cc2)cc1`, the Potency was 20 µM (active).
`O=C(CCNc1cccc(Cl)c1)c1cccs1` was tested, and the Potency was 17.8 µM (active).
`O=C1NC2(CCCCCC2)Oc2ccccc21` was tested, and the Potency was 20 µM (active).
For `O=S1(=O)CCOCCCN1Cc1ccccc1Br`, the Potency was 12.6 µM (active).
For `Cc1ccccc1OCC(=O)N1CCCCCCC1`, the Potency was 7.94 µM (active).
With `Clc1ccc(Nc2nc(C3CC3)cs2)cc1` the Potency was 39.8 µM (active).
In the case of `CC1CCN(c2nc(-c3ccncc3)nc3ccccc23)CC1`, the Potency was 39.8 µM (active).
For `Nc1ccccc1Oc1ccc2ccccc2c1`, the Potency was 11.2 µM (active).
With `COC(=O)c1ccc(/C=N/OCC(=O)NC2CCCCCCC2)cc1` the Potency was 7.94 µM (active).
With `CC(=O)c1cccc(NC(=O)CN2C(=O)NC3(CCCCCCC3)C2=O)c1` the Potency was 14.1 µM (active).
`CC(C)(Nc1ccccc1)C(=O)c1ccccc1` was tested, and the Potency was 12.6 µM (active).
For `Cc1ccc(NC(=O)Cn2nc(-c3ccco3)ccc2=O)cc1Cl`, the Potency was 28.2 µM (active).
In the case of `O=C(Nc1cccc(Cl)c1)N1CCc2ccccc2C1`, the Potency was 11.2 µM (active).
For `Cc1ccc(C(=S)N2CCCCCC2)cc1`, the Potency was 28.2 µM (active).
In the case of `O=c1c2ccccc2nnn1Cc1ccccc1Cl`, the Potency was 15.8 µM (active).
`Nn1cnc2sc3c(c2c1=O)CCC3` was tested, and the Potency was 31.6 µM (active).
In the case of `O=C(Nc1cccc(Cl)c1)C1COc2ccccc2O1` (stereo not drawn), the Potency was 14.1 µM (active).
With `CC(NC(=O)c1ccc(Br)o1)C1CC2CCC1C2` (stereo not drawn) the Potency was 8.91 µM (active).
For `COc1ccc(-c2ccc(=O)n(CC(=O)NCc3ccco3)n2)cc1`, the Potency was 14.1 µM (active).
`ClC1(Cl)CC1CSc1nc2ccccc2[nH]1` (stereo not drawn) was tested, and the Potency was 15.8 µM (active).
For `O=C(NC1CCCCCCC1)c1ccc(Br)o1`, the Potency was 17.8 µM (active).
With `CCC1CCCCN1S(=O)(=O)Cc1ccccc1Cl` (stereo not drawn) the Potency was 15.8 µM (active).
In the case of `COc1ccc(NC(C)c2ccccc2)cc1` (stereo not drawn), the Potency was 15.8 µM (active).
`CC1CCCCC1NC(=O)COC(=O)c1ccc(N(C)C)cc1` (stereo not drawn) was tested, and the Potency was 11.2 µM (active).
`O=C1CCCc2ccccc2N1Cc1ccccc1Cl` was tested, and the Potency was 15.8 µM (active).

Reference: PubChem BioAssay AID489008 (National Center for Advancing Translational Sciences (NCATS), 2010)
